From PubChem BioAssay (EPA / NIEHS) come the findings set out here.

What all share (details): mRNA level, 48 h; actives raise or lower the signal
Read-out in test [1]: Glutamate-cysteine ligase catalytic (GCLC), GCLC (gene 2729)
The test can be described thus: LTEA_HepaRG_GCLC: Life Technologies and Expression Analysis (LTEA) Assay for Glutamate-cysteine ligase catalytic (GCLC) using HepaRG (AID 2283498). In a few lines:
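Read-out is GCLC transcript level by Fluidigm-based TaqMan qRT-PCR, normalized to three housekeeping genes and fitted in both directions relative to 0.5% DMSO. Human HepaRG cells received chemicals for 48 h, up to 100 uM.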

Read-out in test [2]: growth arrest and DNA damage 45 (GADD45G), GADD45G (gene 10912)
The test can be described thus: LTEA_HepaRG_GADD45G: Life Technologies and Expression Analysis (LTEA) Assay for growth arrest and DNA damage 45 (GADD45G) using HepaRG (AID 2283499). In a few lines:
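GADD45G transcript level by qRT-PCR (housekeeping-normalized: ACTB, GAPDH, POLR2A) after 48 h chemical treatment of a single HepaRG lot in serum-free induction medium; eight-point half-log series up to 100 uM in 0.5% DMSO, duplicates, up- or down-regulation scored.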

Read-out in test [3]: Glutamate-cysteine ligase regulatory (GCLM), GCLM (gene 2730)
The test can be described thus: LTEA_HepaRG_GCLM: Life Technologies and Expression Analysis (LTEA) Assay for Glutamate-cysteine ligase regulatory (GCLM) using HepaRG (AID 2283500). In a few lines:
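Differentiated HepaRG cells exposed 48 h in serum-free induction medium to eight half-log concentrations up to 100 uM (0.5% DMSO). GCLM mRNA by TaqMan qRT-PCR, normalized to ACTB, GAPDH and POLR2A; bidirectional fit versus DMSO.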

Read-out in test [4]: Glutathione S-transferase M3 (GSTM3), GSTM3 (gene 2947)
The test can be described thus: LTEA_HepaRG_GSTM3: Life Technologies and Expression Analysis (LTEA) Assay for Glutathione S-transferase M3 (GSTM3) using HepaRG (AID 2283501). Put shortly:
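GSTM3 transcript levels came from Fluidigm TaqMan qRT-PCR normalized to three housekeeping genes, fitted in both directions against DMSO. HepaRG cultures received chemicals for 48 h in serum-free induction medium (0.5% DMSO), 8 half-log concentrations up to 100 uM, duplicate.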

Read-out in test [5]: Heat shock 70 kDa protein 1 (HSPA1A), gene 3303
The test can be described thus: LTEA_HepaRG_HSPA1A: Life Technologies and Expression Analysis (LTEA) Assay for Heat shock 70 kDa protein 1 (HSPA1A) using HepaRG (AID 2283502). In a few lines:
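Human HepaRG cells in serum-free induction medium were exposed in duplicate for 48 h to 8 half-log concentrations, highest 100 uM, in 0.5% DMSO. HSPA1A mRNA read by TaqMan qRT-PCR, normalized to ACTB, GAPDH, POLR2A, fitted bidirectionally against DMSO.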

Read-out in test [6]: Hypoxia-inducible factor 1-alpha (Homo sapiens) (UniProt Q16665)
The experiment in a line: LTEA_HepaRG_HIF1A: Life Technologies and Expression Analysis (LTEA) Assay for Hypoxia-inducible factor 1 (HIF1A) Trancription factor using HepaRG (AID 2283503). Put shortly:
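Differentiated HepaRG cells in serum-free induction medium exposed 48 h, in duplicate, to 8-point half-log series from 100 uM in 0.5% DMSO. HIF1A mRNA measured by TaqMan qRT-PCR, normalized to ACTB/GAPDH/POLR2A, fitted bidirectionally versus DMSO.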

Read-out in test [7]: 3-Hydroxy-3-Methylglutaryl-CoA Synthase 2 (HMGCS2), HMGCS2 (gene 3158)
The experiment in a line: LTEA_HepaRG_HMGCS2: Life Technologies and Expression Analysis (LTEA) Assay for 3-Hydroxy-3-Methylglutaryl-CoA Synthase 2 (HMGCS2) using HepaRG (AID 2283504). Put shortly:
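Readout is HMGCS2 transcript by qRT-PCR, housekeeping-normalised (ACTB/GAPDH/POLR2A) and fitted bidirectionally against 0.5% DMSO. Differentiated HepaRG cells received chemicals 48 h, duplicate wells, eight half-log concentrations topping at 100 uM.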

Read-out in test [8]: HGF (gene 3082)
The experiment in a line: LTEA_HepaRG_HGF: Life Technologies and Expression Analysis (LTEA) Assay for Hepatocyte Growth Facto (HGF) using HepaRG (AID 2283505). Put shortly:
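HGF transcript was quantified by TaqMan qRT-PCR against three housekeeping genes after 48 h treatment of HepaRG cells. Exposure ran in duplicate over eight half-log steps topping at 100 uM in 0.5% DMSO vehicle.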

Read-out in test [9]: Insulin Like Growth Factor 1 (IGF1), IGF1 (gene 3479)
The test can be described thus: LTEA_HepaRG_IGF1: Life Technologies and Expression Analysis (LTEA) Assay for Insulin Like Growth Factor 1 (IGF1) using HepaRG (AID 2283506). In a few lines:
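Differentiated HepaRG cells in serum-free induction medium, exposed 48 h in duplicate to 8 half-log concentrations up to 100 uM in 0.5% DMSO. IGF1 mRNA by Fluidigm qRT-PCR, normalised to ACTB, GAPDH and POLR2A.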

Read-out in test [10]: Intercellular Adhesion Molecule 1 (ICAM1), ICAM1 (gene 3383)
The test can be described thus: LTEA_HepaRG_ICAM1: Life Technologies and Expression Analysis (LTEA) Assay for Intercellular Adhesion Molecule 1 (ICAM1) using HepaRG (AID 2283507). In a few lines:
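ICAM1 transcript levels measured by qRT-PCR, normalized to three housekeeping genes (ACTB, GAPDH, POLR2A), after 48 h chemical exposure of HepaRG cells. Duplicate eight-point half-log series from 100 uM in 0.5% DMSO; gain or loss fitted against vehicle.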

Read-out in test [11]: Insulin-like growth factor-binding protein 1 (IGFBP1), IGFBP1 (gene 3484)
The test can be described thus: LTEA_HepaRG_IGFBP1: Life Technologies and Expression Analysis (LTEA) Assay for Insulin-like growth factor-binding protein 1 (IGFBP1) using HepaRG (AID 2283508). Put shortly: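 Read-out is qRT-PCR transcript level normalized to three housekeeping genes, fitted in both directions against 0.5% DMSO. Differentiated HepaRG cells received eight half-log concentrations (top 100 uM) in duplicate for 48 h in serum-free induction medium.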

Read-out in test [12]: Interleukin 6 (IL6), IL6 (gene 3569)
The test can be described thus: LTEA_HepaRG_IL6: Life Technologies and Expression Analysis (LTEA) Assay for Interleukin 6 (IL6) using HepaRG (AID 2283509). Put shortly:
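HepaRG, ~100,000 cells/well, 48 h pre-culture; serum-free induction medium; cmpd 8-pt half-log from 100 uM, 0.5% DMSO, duplicate, 48 h. Lysis in RLT, TaqMan qRT-PCR; gain or loss vs DMSO.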

Read-out in test [13]: Interleukin 6 Receptor (IL6R), IL6R (gene 3570)
The test can be described thus: LTEA_HepaRG_IL6R: Life Technologies and Expression Analysis (LTEA) Assay for Interleukin 6 Receptor (IL6R) using HepaRG (AID 2283510). In a few lines:
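Differentiated HepaRG cells, plated 48 h, then exposed in duplicate for 48 h in serum-free induction medium to 8 half-log concentrations (top 100 uM, 0.5% DMSO). IL6R mRNA measured by TaqMan qRT-PCR, normalized to ACTB/GAPDH/POLR2A; bidirectional fit vs DMSO.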

Read-out in test [14]: Potassium channel subfamily K member 1 (KCNK1), KCNK1 (gene 3775)
The test can be described thus: LTEA_HepaRG_KCNK1: Life Technologies and Expression Analysis (LTEA) Assay for Potassium channel subfamily K member 1 (KCNK1) using HepaRG (AID 2283511). Put shortly:
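Gain or loss of KCNK1 mRNA is the read-out, quantified by qRT-PCR against three housekeeping genes after 48 h chemical treatment of human HepaRG liver cells. Concentrations ran from 100 uM downward in half-log steps, vehicle 0.5% DMSO.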

Read-out in test [15]: JUN Transcription Factor, JUN (gene 3725)
The test can be described thus: LTEA_HepaRG_JUN: Life Technologies and Expression Analysis (LTEA) Assay for JUN Transcription Factor using HepaRG (AID 2283513). In a few lines: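 HepaRG cells, 48 h post-plating, exposed 48 h in serum-free induction medium to 8-point half-log series (top 100 uM, 0.5% DMSO), duplicate; mRNA by qRT-PCR (TaqMan, Fluidigm), normalized to ACTB/GAPDH/POLR2A; bidirectional fit vs DMSO.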

Read-out in test [16]: Lipase C (LIPC), LIPC (gene 3990)
The experiment in a line: LTEA_HepaRG_LIPC: Life Technologies and Expression Analysis (LTEA) Assay for Lipase C (LIPC) using HepaRG (AID 2283514). Put shortly:
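Read-out is LIPC transcript level by TaqMan qRT-PCR, normalized to three housekeeping genes, after 48 h chemical treatment of human HepaRG liver cells. Curves span eight concentrations topping at 100 uM; activity in either direction scored relative to 0.5% DMSO.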

Read-out in test [17]: Lipoprotein lipase (LPL), LPL (gene 4023)
The test can be described thus: LTEA_HepaRG_LPL: Life Technologies and Expression Analysis (LTEA) Assay for Lipoprotein lipase (LPL) using HepaRG (AID 2283515). In a few lines:
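Read-out is LPL transcript level by qRT-PCR, normalized to three housekeeping genes and fitted bidirectionally against the DMSO control. Human HepaRG cells received chemicals for 48 h at up to 100 uM.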

Read-out in test [18]: MicroRNA 122 (MIR122), gene 406906
The experiment in a line: LTEA_HepaRG_MIR122: Life Technologies and Expression Analysis (LTEA) Assay for MicroRNA 122 (MIR122) using HepaRG (AID 2283516). Note: the transcript read is the microRNA miR-122. In a few lines: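 Differentiated human HepaRG cells in serum-free induction medium exposed 48 h to 8 half-log concentrations from 100 uM in 0.5% DMSO, duplicate. MIR122 quantified by Fluidigm TaqMan qRT-PCR, normalised to ACTB, GAPDH, POLR2A; fold change fitted bidirectionally versus DMSO.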

Read-out in test [19]: Keratin 19 (KRT19), KRT19 (gene 3880)
The experiment in a line: LTEA_HepaRG_KRT19: Life Technologies and Expression Analysis (LTEA) Assay for Keratin 19 (KRT19) using HepaRG (AID 2283512). In a few lines:
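KRT19 transcript measured by TaqMan qRT-PCR, referenced to three housekeeping genes, after HepaRG cells received test chemicals for 48 h. Eight half-log concentrations, top 100 uM, 0.5% DMSO vehicle; increases and decreases both fitted.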

Read-out in test [20]: matrix metalloproteinase-10 (MMP10), MMP10 (gene 4319)
The experiment in a line: LTEA_HepaRG_MMP10: Life Technologies and Expression Analysis (LTEA) Assay for matrix metalloproteinase-10 (MMP10) using HepaRG (AID 2283517). In a few lines:
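Gain or loss of MMP10 mRNA is fitted relative to the 0.5% DMSO vehicle. The human hepatic line HepaRG receives a 48-hour serum-free exposure, in duplicate, with a maximum concentration of 100 uM.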

Active and inactive are the calls of the source. Rule for the calls: active = hit-call score of the fitted dose curve at least 0.9, where 1 is the maximum; inactive = score below 0.9.

Chain of Hypoxia-inducible factor 1-alpha (Homo sapiens) (Q16665 whole entry, looked up): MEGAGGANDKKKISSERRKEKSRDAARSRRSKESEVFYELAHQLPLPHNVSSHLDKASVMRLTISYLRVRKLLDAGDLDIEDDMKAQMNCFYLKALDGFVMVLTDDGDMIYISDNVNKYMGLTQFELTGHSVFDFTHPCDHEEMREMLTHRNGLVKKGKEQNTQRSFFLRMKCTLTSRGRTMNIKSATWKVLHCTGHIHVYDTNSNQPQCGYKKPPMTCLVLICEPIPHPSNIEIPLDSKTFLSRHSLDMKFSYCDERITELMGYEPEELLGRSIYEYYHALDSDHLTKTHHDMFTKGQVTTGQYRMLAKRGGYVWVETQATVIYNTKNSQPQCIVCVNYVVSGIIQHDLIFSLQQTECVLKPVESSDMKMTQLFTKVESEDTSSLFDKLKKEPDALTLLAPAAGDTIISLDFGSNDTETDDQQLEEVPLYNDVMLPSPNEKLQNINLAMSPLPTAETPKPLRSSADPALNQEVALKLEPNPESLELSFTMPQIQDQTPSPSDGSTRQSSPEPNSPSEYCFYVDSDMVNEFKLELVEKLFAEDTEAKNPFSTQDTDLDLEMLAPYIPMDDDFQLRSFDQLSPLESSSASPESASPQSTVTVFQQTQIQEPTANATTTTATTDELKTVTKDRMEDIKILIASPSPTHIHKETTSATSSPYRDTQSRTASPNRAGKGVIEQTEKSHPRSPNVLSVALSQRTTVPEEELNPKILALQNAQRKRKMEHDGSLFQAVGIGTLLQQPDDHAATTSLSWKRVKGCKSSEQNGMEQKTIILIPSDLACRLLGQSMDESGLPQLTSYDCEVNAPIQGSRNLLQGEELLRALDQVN

Broadly, the AC50 is the midpoint of the concentration-response curve, whichever way the signal moves. For the compound `C=CCc1cc(S(=O)(=O)c2ccc(O)c(CC=C)c2)ccc1O`, the AC50 in [1] was 50 µM (active); in test [5], 79 µM (active); in [6], 91.4 µM (active); in test [7], 86.3 µM (active); in [8], 79.5 µM (active); in [9], 83.5 µM (active). Also, the AC50 in test [11] was 79.6 µM (active); in [12], 93.2 µM (active); in test [13], 75.9 µM (active); in [16], 84.9 µM (active); in test [17], 93.4 µM (active); in test [18] it was 82 µM (active). For the same compound, the compound was classed as inactive in test [2], in [3], in test [4], in [10], in [14] and in test [15].
Consider `CC(C)CC(C)O` (stereo unspecified), for which the outcome in test [1], in [2], in [3], in test [4], in [5] and in [6] was inactive. Moreover, the outcome in [7], in test [8], in test [9], in test [10], in test [11] and in test [12] was inactive. Further, the call in [13], in test [14], in [19], in [15], in test [16] and in [17] was inactive. For the same compound, the result in test [18] was inactive.
Regarding `c1ccc2ncccc2c1`, the result in test [1], in test [2], in test [3], in test [5], in test [7] and in [8] was inactive. The compound was called inactive in test [9], in test [10], in [11], in test [12], in [13] and in test [14]. Moreover, the call in test [19], in test [15], in test [16], in test [17], in test [18] and in test [20] was inactive. For the same compound, the AC50 in test [6] is 50 µM (active).
